Drawing on PubChem BioAssay, this text covers z-score for 35 compounds.

The structures appear in SMILES notation.
Also: test concentration not given here.

One assay is described as follows: compound effects on lung adenocarcinoma cell viability – A549, calcein-AM fluorescence, 48 h, basal, profiling panel (AID 1162). Conditions: higher = more signal.
On to `CO[C@H]1O[C@H](CO)[C@@H](OC(=O)Nc2ccc(Oc3ccccc3)cc2)[C@H](OC(=O)Nc2ccc3c(c2)OCO3)[C@@H]1OC(=O)Nc1ccc2c(c1)OCO2`, for which the z-score was -0.882.

For `C=C(CCCC)/C(=C/C[C@@H](OC(C)=O)c1ccccc1OCCO)c1cc(C(=O)OC)ccc1OC`, the z-score is 1.83. Turning to `C=CCC(OC(C)=O)[C@@H]1[C@@H](N(Cc2cc3ccccc3o2)C(=O)Cc2ccc(OC)cc2)c2cc(OCCCO)ccc2N1C(=O)c1ccc2ccccc2c1` (stereo not given in full), the z-score is 0.0348. As for `O=C1C2C=CC(C(O)c3c(F)cccc3Cl)N(Nc3ccccc3F)C2C(=O)N1c1ccccc1` (stereo not given), the z-score was -0.505. As to `CN(C)C(=O)[C@]1(Cc2ccccc2)N=C(c2ccc(OCCCO)cc2)O[C@@H]1c1ccccc1N=[N+]=[N-]`, the z-score was -0.279.

Another assay in a line: compound effects on differentiated 3T3-L1 adipocyte viability – cell-based, 3T3-L1 adipocytes, calcein-AM fluorescence, 48 h, basal, profiling panel (AID 1163). The settings on record: 3T3-L1 adipocytes viability, higher = more signal.
With `O=C(CS)NCCCCCNC(=O)[C@@H]1C[C@@H]2C(=O)NCC(=O)N2[C@@H]1c1cccc(OCCO)c1`, the z-score was 0.45.

Turning to `O=C(CS)NCCCCCNC(=O)[C@H]1C[C@H]2C(=O)NCC(=O)N2[C@H]1c1cccc(OCCO)c1`, the z-score was 0.0451. For the compound `CN(C)CCCCNC(=O)[C@@H]1C[C@@H]2C(=O)N[C@@H](CCCCN)C(=O)N2[C@@H]1c1ccc(O)cc1`, the z-score was -1.51. In the case of `COc1ccc(CCNC(=O)[C@@]2(C)c3ccccc3C(=O)N(c3ccc(C)cn3)[C@H]2c2ccc(CO)cc2)cc1`, the z-score is -0.2. Turning to `O=C(NCCN1CCOCC1)[C@@H]1c2ccccc2C(=O)N(Cc2cc(C(F)(F)F)cc(C(F)(F)F)c2)[C@H]1c1ccc(CO)cc1`, the z-score is -0.587. On to `O=C(NCc1ccccc1)[C@@H]1c2ccccc2C(=O)N(C2Cc3ccccc3C2)[C@H]1c1ccc(CO)cc1`, for which the z-score was 0.363. Consider `COCCOC(=O)N1C(=O)[C@@]2(c3cc(C#CC4(O)CCCCCC4)ccc31)[C@H](C(=O)Nc1nc3ccccc3s1)[C@H]1C(=O)O[C@H](c3ccccc3)[C@H](c3ccccc3)N1[C@@H]2c1ccccc1OCCO`, for which the z-score is 1.14. In the case of `CC1CC/C=C\[C@H]2OC34C=CCN(c5ccc6ccccc6c5)C(=O)[C@H]3N(CCO)C(=O)[C@@H]4C2C(=O)O1` (stereo not given in full), the z-score is 0.428. On the same count and under the same terms, next, `O=C1O[C@@H](c2ccccc2)[C@@H](c2ccccc2)N2[C@@H](c3ccc(OCCO)cc3)[C@]3(C(=O)Nc4ccc(C#CCCO)cc43)[C@@H](C(=O)NC[C@H](O)c3ccccc3)[C@H]12`: -0.0616; `O=C1OCCC/C=C\[C@H]2OC34C=CCN(c5ccc6ccccc6c5)C(=O)[C@H]3N(CCCCCO)C(=O)[C@@H]4C12` (stereo not given in full): 0.456; `CC(C)CNC(=O)[C@@]1(Cc2ccccc2I)c2ccccc2C(=O)N(Cc2ccccc2C(F)(F)F)[C@H]1c1ccc(CO)cc1`: -0.716. For `C#CCOc1ccc(C[C@@H](C(=O)OC)N(CC#C)[C@@H](/C=C/C2CC2)[C@H](O)Cc2ccccc2)cc1`, the z-score is -0.303. Take `CCOC(=O)[C@H]1C/C=C/C[C@H](C(=O)OCC)C(=O)O[C@H]2[C@@H](OC)O[C@H](CO)[C@@H](OC(=O)c3ccc(Br)cc3)[C@@H]2OC1=O`: the z-score was -0.009. Same read-out and setting: under `O=C1[C@@]23C=C(Br)[C@H](C[C@@H]2COC3)[C@]12CO2` stands -0.959.

As for `O=C1NC(=O)C2C1C=CC(C(O)c1ccc(-c3ccccc3)s1)N2Nc1ccc(Cl)cc1Cl` (stereo not given), the z-score was -0.901. For the compound `C=C(C(=O)CC[C@H](OC(C)=O)c1ccccc1OCCO)C(C)C`, the z-score was -0.375. In the case of `O=C1C2C=CC(C(O)COCc3ccccc3)N(Nc3ccc([N+](=O)[O-])cc3)C2C(=O)N1c1ccccc1` (stereo not given), the z-score was 0.619. Regarding `COCC(=C=CC[C@H](O)c1cccc(OCCO)c1)CCO`, the z-score is -0.214.

As to `NCCCCCCNC(=O)[C@H]1C[C@H]2C(=O)N[C@@H](Cc3ccccc3)C(=O)N2[C@H]1c1cccc(OCCO)c1`, the z-score was 0.454. `CCCCCN1CC=CC23O[C@@H]4C=CCOC(=O)[C@@H]4[C@H]2C(=O)N(C(C)CO)[C@@H]3C1=O` (stereo not given in full): the z-score is -0.093. Consider `CC(c1ccccc1)C(O)C1C=CC2C(=O)N(C)C(=O)C2N1NC(=O)OC(C)(C)C` (stereo not given), for which the z-score was 0.173. For `COCCCNC(=O)[C@@H]1c2ccccc2C(=O)N(Cc2ccccc2)[C@H]1c1ccc(CO)cc1`, the z-score was 0.803. Take `COCCOC(=O)N1C(=O)[C@@]2(c3cc(C#CCCO)ccc31)[C@H](c1ccc(OCCO)cc1)N1[C@H](c3ccccc3)[C@H](c3ccccc3)OC(=O)[C@H]1[C@@H]2C(N)=O`: the z-score was 0.435. With `COc1ccc(C(=O)Nc2ccc(CN3C(=O)[C@]4(O[C@H](CC(=O)N5CCC[C@H]5CO)[C@@H]([Si](C)(C)c5ccc(OC)cc5)[C@@H]4C)c4ccccc43)cc2)cc1`, the z-score is 0.362. Turning to `C=CC[C@]1(C(N)=O)COC(c2ccc(OCCCO)cc2)=N1`, the z-score is -0.793. As for `COC(=O)[C@@]1(Cc2ccccc2)[C@H]2c3cc(C(=O)N(C)C)n(CCc4c[nH]c5ccc(O)cc45)c3C[C@H]2CN1C(=O)c1ccccc1`, the z-score was 0.389. On to `COc1ccc(C#Cc2ccc3c(c2)[C@]2(C(=O)N3)[C@H](c3ccc(O)cc3)N3[C@H](c4ccccc4)[C@H](c4ccccc4)OC(=O)[C@H]3[C@@H]2C(=O)N2CCc3cc(OC)c(OC)cc3C2)cc1`, for which the z-score was -0.817.

Consider `O=C1OCCC=C[C@H]2OC34C=CCN(Cn5nnc6ccccc65)C(=O)[C@H]3N(CCO)C(=O)[C@@H]4C12` (stereo not given in full), for which the z-score was 0.432. On to `CC(C)Cc1ccc(CN2CC[C@@H](N)C2)cc1`, for which the z-score is 0.202.

As to `C[N+](C)(C)CCCCCCNC(=O)[C@H]1C[C@H]2C(=O)N[C@@H](Cc3ccccc3)C(=O)N2[C@H]1c1cccc(OCCO)c1`, the z-score was -1.04. Still for that read-out and setting: under `CO[C@H]1O[C@H](CO)[C@@H](OC(=O)Nc2ccc(Oc3ccccc3)cc2)[C@H](OC(=O)Nc2ccc3c(c2)OCO3)[C@@H]1OC(=O)Nc1ccc2c(c1)OCO2` stands -0.132; under `C=C(CCCC)/C(=C/C[C@@H](OC(C)=O)c1ccccc1OCCO)c1cc(C(=O)OC)ccc1OC`, 0.109; under `C=CCC(OC(C)=O)[C@@H]1[C@@H](N(Cc2cc3ccccc3o2)C(=O)Cc2ccc(OC)cc2)c2cc(OCCCO)ccc2N1C(=O)c1ccc2ccccc2c1` (stereo not given in full), 0.25. Take `O=C1C2C=CC(C(O)c3c(F)cccc3Cl)N(Nc3ccccc3F)C2C(=O)N1c1ccccc1` (stereo not given): the z-score was -1.08. Turning to `CN(C)C(=O)[C@]1(Cc2ccccc2)N=C(c2ccc(OCCCO)cc2)O[C@@H]1c1ccccc1N=[N+]=[N-]`, the z-score was -0.336.
